Bioassay records as filed in PubChem.
TDP1 cell noCPT = qHTS for Inhibitors of human tyrosyl-DNA phosphodiesterase 1 (TDP1): qHTS in cells in absence of CPT; DT40 Tdp1-/- hTDP1 cells, no CPT, ATP luminescence, 48 h; Potency, µM (doses to about 46.2 µM), inactives show top-dose activity change, negative = growth inhibition, most hits filed as inhibitors; 15% of 420,000 active; note: potency is the fitted concentration of half-maximal effect; nearly all actives have a fitted effect of over 55% in size
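Camptothecin absent (DMSO only). Human TDP1-complemented DT40 knockout cells, 400 cells/well, 37 °C for minimum 48 hr; ATP measured via CellTiter-Glo, 30 min dark incubation, luminescence.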
HT1080 IDH1KD tx = qHTS for induction of synthetic lethality in tumor cells producing 2HG: qHTS for the HT-1080-IDH1KD cell line | HT-1080 IDH1 knockdown viability, ATP luminescence, 48 h | Potency, µM (doses to about 46.1 µM), without a hit: top-dose activity, negative = toxicity, actives largely listed as cytotoxic | 2% of 360,000 active;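 note: potency is the fitted concentration of half-maximal effect; 0% = DMSO wells and -100% = cell-free medium wells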
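IDH1KD HT-1080 cells, 750/well, RPMI + 5% FBS; compound pinned after 2 h settling; 48 h, 37 °C; CellTiter-Glo luminescence; % activity normalised to DMSO and no-cell wells; curves fitted, classed by r2 and efficacy.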
IL1B secr inh = qHTS for Inhibitors of Inflammasome Signaling: IL-1-beta AlphaLISA Primary Screen; activity change, % at 57.5 µM; AID 743279, 2014; 4.7% of 360,000 active; THP-1 LPS/ATP IL-1B secretion, AlphaLISA, 16 h; active compounds read low; in the data active = activity change below about -50%; inconclusive = mostly about -30% to -49%
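THP-1 cells pretreated 1 hr with compounds (up to 57.5 uM final), then stimulated with LPS (250 ng/mL final) plus ATP (1.25 mM final); secreted IL-1B measured by AlphaLISA after 16 hr, decreased signal indicating inhibition.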
DT40 TDP1 CPT = qHTS for Inhibitors of human tyrosyl-DNA phosphodiesterase 1 (TDP1): qHTS in cells in presence of CPT | chicken DT40 Tdp1-/-;hTDP1 cells + 20 nM CPT, ATP luminescence, 48 h | Potency, µM (doses to about 46.2 µM), inactives show at the highest dose activity change, negative = growth inhibition, most hits filed as inhibitors | 12% of 420,000 active; note: potency is the fitted concentration of half-maximal effect; nearly all actives have a fitted effect of over 55% in size
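Chicken DT40 Tdp1-/- cells stably complemented with human TDP1 were seeded at 400 cells/well in medium containing 20 nM camptothecin, exposed to pin-transferred compounds, and grown at 37 °C for at least 48 hr. Viability was read as ATP luminescence.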
ELG1 DNA repair = qHTS screen for small molecules that inhibit ELG1-dependent DNA repair in human embryonic kidney (HEK293T) cells expressing luciferase-tagged ELG1 | AID 504467, 2011 | 2.3% of 330,000 active | Potency, µM (series often up to 46.1 µM), without a hit: at the highest dose activity change, negative = inhibition, hits mostly inhibitors | HEK293T ELG1-luciferase reporter, luminescence, 16 h; DNA damage induced by 5-fluorouridine; note: potency is the fitted concentration of half-maximal effect; nearly all actives have a fitted effect of over 55% in size
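DMSO vehicle served as the neutral condition. Each well held 2,000 cells given 5-fluorouridine plus compound; after 16 hr at 37 °C/5% CO2, ONE-Glo was added and luciferase measured 30 min later.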
HT1080-NT tox = qHTS for induction of synthetic lethality in tumor cells producing 2HG: qHTS for the HT-1080-NT fibrosarcoma cell line; AID 686970, 2013; Potency, µM (doses to about 46.1 µM), without a hit: top-dose activity, negative = less viability, actives largely listed as cytotoxic; 1.6% of 360,000 active; HT-1080-NT fibrosarcoma viability, CellTiter-Glo ATP luminescence, 48 h;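 note: NT is the 2HG producing partner of a matched IDH1 knockdown line; potency is the fitted concentration of half-maximal effect; 0% = DMSO-treated cells and -100% = media-only wells without cells; nearly all actives have a fitted effect of over 55% in size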
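HT-1080-NT; 750 cells/well; 5% FBS RPMI; 48 h compound, 37 degrees C; CellTiter-Glo luminescence; curve fitting and curve-class assignment.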
Starred values were filed as active, the others as inactive; ? = inconclusive; nt = no result shown; ! = not active in a repeat; [ ] = remark or other dose. Only some compounds are listed: those with a hit (about 19% of all), similar ones and a draw of the others. Unless noted, calls come from the whole dose curve; as a rule, active = well fitted curve in the direction sought with a large enough effect; inconclusive = small, poorly fitted or top-dose-only effect, or another doubt; inactive = no such curve, though single readings can be large; an effect the other way counts as inactive or inconclusive. Unless noted, % is set by controls: 0 for no effect and ±100 for the full control effect.

SMILES | TDP1 cell noCPT | HT1080 IDH1KD tx | IL1B secr inh | DT40 TDP1 CPT | ELG1 DNA repair | HT1080-NT tox
CCOC(=O)[C@@H]1CSCCS(=O)(=O)N1 | 18µM* | 5% | 0 | 12µM* | nt | 14%
COc1cccc(-c2cc3nc(NCc4cccnc4)n(C)c(=O)c3s2)c1 | ? | 5% | 23 | ? | nt | 9%
COc1ccc(-c2cc(C(=O)N3CCC3)c3ccccc3n2)cc1OC | -5% | -13% | -2 | -7% | ? | 0%
S=C(NCCc1ccccc1)NCC(c1ccco1)N1CCCCC1 (stereo unspecified) | 23µM* | -18% | ? | ? | -15% | 4%
CN1CC[C@@]2(CCCN(C(=O)c3cccc(F)c3)C2)C1 | -6% | nt | nt | 5% | nt | nt
Nc1ncn([C@H]2C[C@H](O)[C@@H](CO)O2)c(=O)n1 | 0.1µM* | 5% | 4 | 0.041µM* | 13% | 1%
CCOC(=O)C1CCCN(C(=O)CCNS(=O)(=O)c2cc(Br)cnc2N)C1 (stereo unspecified) | 7% | 2% | 2 | 6% | 0% | -2%
Cc1cccc(-c2cc(C(=O)N/N=C/c3cccnc3)c3ccccc3n2)c1 | ? | -22% | -20 | ? | nt | -11%
COC(=O)c1cc2oc(C)cc2n1CC(=O)N(C)c1ccccc1 | -17% | 12% | 16 | 0% | -1% | -5%
O=C(COc1ccccc1[N+](=O)[O-])Nc1cccc(S(=O)(=O)N2CCCC2)c1 | 21µM* | 8% | -1 | 23µM* | 16µM* | 8%
CCOC(=O)[C@]12CCCC=C1N(CCc1ccc(OC)c(OC)c1)C(=O)[C@H](CC(=O)N1CCCCC1)C2 | 12µM* | -4% | -25 | 15µM* | nt | -11%
COc1ccc(C(=O)Nc2ccc(NS(=O)(=O)c3ccccc3)cc2)cc1OC | ? | -17% | ? | ? | 18µM* | -12%
CCCOc1ccc(C(=O)NC(=S)N2CCN(c3ncc4c(=O)c(C(=O)O)cn(CC)c4n3)CC2)cc1 | ? | 0% | 20 | 23µM* | nt | -1%
CCCCC(CC)COC(=O)/C=C/c1ccc(OC)cc1 (stereo unspecified) | 4% | nt | nt | 1% | nt | nt
O=C(Nc1cccc(Cl)c1)c1cc(-c2ccccc2)on1 | -5% | nt | nt | -20% | nt | nt
COCCCn1cc(CN2CC(N3CCN(Cc4ccccc4F)CC3)CS2(=O)=O)nn1 (stereo unspecified) | -9% | 7% | -2 | -10% | nt | 24%
Cc1cc(C(=O)COC(=O)c2cccc(NS(C)(=O)=O)c2)c(C)n1CC1CCCO1 (stereo unspecified) | -24% | 5% | -4 | -24% | ? | 3%
COc1cc2ccccc2cc1C(=O)N/N=C/c1cccnc1 | ? | ? | -11 | 15µM* | -21% | -12%
CN(C(=O)COC(=O)c1nc(Cl)c(Cl)c(Cl)c1Cl)C1CCS(=O)(=O)C1 (stereo unspecified) | 21µM* | 5.8µM* | -99* | 21µM* | ? | 16µM*
COc1ccc(OC)c(NC(=O)COCc2cc(-c3ccc(F)cc3)on2)c1 | ? | nt | nt | 18µM* | nt | nt
CCc1ccc(NC(=O)N(CCOC)C2CCN(C(C)=O)CC2)cc1 | 0% | 5% | -11 | -4% | 10% | 8%
O=Cc1cn(-c2ccccc2)nc1-c1ccc(F)cc1 | 21µM* | 5% | -18 | ? | ? | 2%
COc1cccc(-n2cc(-c3ccc(F)cc3)[nH]c2=S)c1 | -16% | 12% | -8 | ? | ? | 3%
COc1cc2c(cc1OC)-c1cc(Nc3ccc4c(c3)OCCO4)nc(=O)n1CC2 | ? | -2% | -70* | -30% | ? | -12%
O=C(Nc1ccncc1)C1CCCN(S(=O)(=O)c2cccc3cccnc23)C1 (stereo unspecified) | 1.6µM* | ? | 33 | 1.8µM* | ? | 3.3µM*
SMILES | TDP1 cell noCPT | HT1080 IDH1KD tx | IL1B secr inh | DT40 TDP1 CPT | ELG1 DNA repair | HT1080-NT tox
C#CC1(O)CCCC2C3CCC4CC(OC(C)=O)CCC4(C)C3C(=O)CC21C (stereo unspecified) | 21µM* | -16% | 3 | 23µM* | nt | -22%
Cc1cccc2cc(CN(Cc3cccs3)C(=S)NCC3CCCO3)c(=O)[nH]c12 (stereo unspecified) | ? | -17% | -12 | ? | 16µM* | -1%
COC(=O)c1cc(NC(=O)CN(c2ccccc2)S(=O)(=O)N(C)C)ccc1Cl | 23µM* | nt | nt | ? | nt | nt
O=C(O)c1ccc(N2Cc3ccccc3C2)cc1O | -15% | 8% | 7 | 6% | ? | -25%
Cc1sc(NC(=O)c2ccco2)c(CN2CCN(c3ccc(F)cc3)CC2)c1C | 12µM* | -13% | -3 | 21µM* | 12% | -2%
COc1ccc(-c2ccc(C(=O)NCc3ccc(N4CCN(C)CC4)cc3)c3occc23)c(C)c1 | 16µM* | ? | ? | 16µM* | nt | 23µM*
CCOc1ccccc1NC(=O)N1CCN(C)c2ncccc21 | ? | nt | nt | -23% | nt | nt
Cc1ccc(S(=O)(=O)N2CCN(Cc3csc(C)n3)CC2)cc1 | -20% | 12% | -1 | 16% | 1% | -2%
CC(C)C[C@H]1CNC(=O)C(=O)N1C[C@@H]1CCCN1C[C@H](Cc1ccc(O)cc1)N1C[C@H](Cc2ccccc2)N(CC2CCCCCC2)C(=O)C1=O | ? | ? | -3 | ? | nt | ?
O=C(CCS(=O)(=O)c1ccc(Cl)cc1)NC1CCCC1 | 10% | 1% | -5 | -7% | 0% | -3%
CCCn1nc(C(=O)Nc2cccc(S(=O)(=O)N3CCOCC3)c2)c2ccccc2c1=O | 26µM* | -21% | ? | ? | nt | -26%
Cc1cc(C(=O)N2CCCC(C(=O)c3ccc4ccccc4c3)C2)nn1C (stereo unspecified) | 21µM* | -25% | -9 | ? | 9% | -3%
Cc1cc(OCC(=O)N2CCN(c3ccccc3)CC2)c2c(C)c(C)c(=O)oc2c1 | 23% | -3% | 3 | -9% | ? | 14%
CCOC(=O)C1=C(CSc2nc3ccccc3s2)NC(=O)NC1c1cc(C)ccc1C (stereo unspecified) | 23µM* | -28% | ? | ? | ? | ?
